Measured values: PubChem BioAssay
The other results are listed elsewhere or left out. Active and inactive are the calls of the source.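 How the source made its calls, unless noted: active means mean inhibition above about 50% in the one-dose retest (limit read from the data); inactive means the rest.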

Assays:
[1] = target: Sentrin-specific protease 8 (Homo sapiens) (UniProt Q96LD8); experiment: SENP8 protease inhibitors, retest, confirmation, biochemical, luminescence, single concentration (AID 488912;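 active means mean inhibition across replicates above about 50%, limit read from the data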); details: Recombinant SENP8, Z-RLRGG-aminoluciferin luminescence, 60 min; at 12.5 µM; stronger effect = higher value
Chain of Sentrin-specific protease 8 (Homo sapiens) (Q96LD8 whole entry, looked up): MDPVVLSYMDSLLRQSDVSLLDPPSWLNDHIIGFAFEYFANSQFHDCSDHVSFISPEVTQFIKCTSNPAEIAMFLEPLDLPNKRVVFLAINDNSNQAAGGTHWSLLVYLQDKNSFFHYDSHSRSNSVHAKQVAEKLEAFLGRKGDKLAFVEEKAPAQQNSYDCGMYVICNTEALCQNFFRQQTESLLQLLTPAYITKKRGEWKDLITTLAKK

[2] = target: Sentrin-specific protease 6 (Homo sapiens) (UniProt Q9GZR1); experiment: SENP6 protease inhibitors, confirmation, biochemical, luminescence, single concentration (AID 488915); details: recombinant SENP6, Z-RLRGG-aminoluciferin luminescence; at 12.5 µM; stronger effect = higher value
Chain of Sentrin-specific protease 6 (Homo sapiens) (Q9GZR1 628-1112 limits assumed): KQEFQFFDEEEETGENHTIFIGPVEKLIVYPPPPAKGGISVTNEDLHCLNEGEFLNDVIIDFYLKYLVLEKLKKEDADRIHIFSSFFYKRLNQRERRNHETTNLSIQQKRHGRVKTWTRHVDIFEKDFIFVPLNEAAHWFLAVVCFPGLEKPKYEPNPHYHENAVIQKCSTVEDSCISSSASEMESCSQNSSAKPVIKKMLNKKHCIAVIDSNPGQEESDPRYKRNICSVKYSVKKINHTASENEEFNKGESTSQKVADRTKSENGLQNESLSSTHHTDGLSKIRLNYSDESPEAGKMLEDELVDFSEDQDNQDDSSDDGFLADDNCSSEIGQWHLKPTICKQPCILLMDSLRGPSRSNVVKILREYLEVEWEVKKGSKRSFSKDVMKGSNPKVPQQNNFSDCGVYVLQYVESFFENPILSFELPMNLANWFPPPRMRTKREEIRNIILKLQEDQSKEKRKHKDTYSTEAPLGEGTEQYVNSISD

[3] = target: Sentrin-specific protease 7 (Homo sapiens) (UniProt Q9BQF6); experiment: SENP7 protease inhibitors, retest, confirmation, biochemical, luminescence, single concentration (AID 488917); details: recombinant SENP7, Z-RLRGG-aminoluciferin luminescence, 40 min; at 12.5 µM; stronger effect = higher value
Chain of Sentrin-specific protease 7 (Homo sapiens) (Q9BQF6 706-1050 limits assumed): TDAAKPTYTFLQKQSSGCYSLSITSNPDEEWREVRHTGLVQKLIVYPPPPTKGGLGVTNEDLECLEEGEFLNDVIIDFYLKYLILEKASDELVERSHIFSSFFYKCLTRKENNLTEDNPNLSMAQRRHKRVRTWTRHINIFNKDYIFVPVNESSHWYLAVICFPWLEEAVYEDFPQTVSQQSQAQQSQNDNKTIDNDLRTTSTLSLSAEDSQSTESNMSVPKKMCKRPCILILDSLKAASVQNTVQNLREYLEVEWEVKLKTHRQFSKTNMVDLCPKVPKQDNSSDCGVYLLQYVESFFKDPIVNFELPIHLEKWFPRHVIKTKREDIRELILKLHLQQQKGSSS

Caspase-3 (Homo sapiens) = Caspase-3 (Homo sapiens) (UniProt P42574); experiment: caspase-3 protease inhibitors, confirmation, selectivity assay for SENP inhibitor project, biochemical, single concentration (AID 488918;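 active means mean inhibition above about 50%, limit read from the data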;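 further: plate controls were enzyme with DMSO for no effect and wells without caspase-3 for full effect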); details: purified caspase-3, Z-DEVD-aminoluciferin luminescence, 60 min; at 12.5 µM; stronger effect = higher value
Chain of Caspase-3 (Homo sapiens) (P42574 28-227 limits assumed): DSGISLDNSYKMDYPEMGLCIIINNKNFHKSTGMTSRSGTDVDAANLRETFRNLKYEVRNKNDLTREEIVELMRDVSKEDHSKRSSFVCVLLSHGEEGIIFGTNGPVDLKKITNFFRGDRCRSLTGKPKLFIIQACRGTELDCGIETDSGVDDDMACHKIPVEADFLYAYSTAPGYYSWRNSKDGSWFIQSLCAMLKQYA

[4] = luciferase luminescence interference by compounds, confirmation, artefact control for SENP inhibitor project, biochemical, single concentration, SENP8 reaction pre-completed (AID 488919;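 active means mean inhibition above about 50% when retested at one dose, limit read from the data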;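 further: plate controls were DMSO wells with completed reaction for no effect and substrate without enzyme for full effect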); details: Pre-incubated SENP8/Z-RLRGG-aminoluciferin, at 12.5 µM, stronger effect = higher value
[5] = activators of apoptotic CHOP UPR arm, confirmation, cell-based, CHO-CHOP luciferase reporter, single concentration (AID 463112; in the data active means activation above about 33%;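 further: 0% = DMSO wells and 100% = tunicamycin 10 µg/mL wells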); details: CHO-CHOP cells, CHOP-luciferase reporter luminescence; at 10 µM; stronger effect = higher value; percent of tunicamycin response, DMSO as zero
[6] = HIF-2a reporter inhibitor retest, confirmation, luminescence, 786-0 RCC cells (AID 651580;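 active means mean inhibition across four replicates of at least 40 percent at the single tested concentration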); details: HIF-2a luciferase reporter luminescence, overnight, at 18.8 µM, stronger effect = higher value
[7] = HIF-1a luciferase reporter signal reduction – MiaPaCa-2 cells, single concentration, counter-screen for HIF-2a inhibitor project, confirmation (AID 651589;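 active means mean inhibition of the reporter signal across four replicates at the single tested dose of 50% or more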); details: MiaPaCa-2 HIF-1a luciferase reporter, desferoxamine, overnight; at 18.8 µM; stronger effect = higher value
[8] = target: Tumor necrosis factor receptor superfamily member 10B (Homo sapiens) (UniProt O14763); experiment: caspase-8 TRAIL sensitization, hit retest, confirmation, cell-based, NB7+caspase-8, with/without TRAIL, luminescence panel (AID 651596; in the data active means activity above about 50%); details: NB7 neuroblastoma + caspase-8, TRAIL sensitization, luminescence viability, with TRAIL, mean of runs, at 10 µM, stronger effect = higher value
Chain of Tumor necrosis factor receptor superfamily member 10B (Homo sapiens) (O14763 whole entry, looked up): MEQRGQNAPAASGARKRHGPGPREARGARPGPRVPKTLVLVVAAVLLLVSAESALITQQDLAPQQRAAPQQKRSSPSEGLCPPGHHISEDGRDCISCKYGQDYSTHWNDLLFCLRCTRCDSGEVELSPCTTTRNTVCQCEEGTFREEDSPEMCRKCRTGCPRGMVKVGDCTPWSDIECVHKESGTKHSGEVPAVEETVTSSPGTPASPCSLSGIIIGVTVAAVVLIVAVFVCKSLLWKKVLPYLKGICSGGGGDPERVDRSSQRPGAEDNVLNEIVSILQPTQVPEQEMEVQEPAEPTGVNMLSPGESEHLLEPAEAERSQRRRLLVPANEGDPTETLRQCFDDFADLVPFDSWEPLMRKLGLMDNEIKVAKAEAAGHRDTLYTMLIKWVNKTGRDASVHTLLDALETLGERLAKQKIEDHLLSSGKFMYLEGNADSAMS

[9] = as above; details: NB7 neuroblastoma + caspase-8, without TRAIL, luminescence viability, without TRAIL, mean of runs, at 10 µM
[10] = target: Tumor necrosis factor receptor superfamily member 10B (Homo sapiens) (UniProt O14763); experiment: TRAIL sensitizers in caspase-8 expressing neuroblastoma cells, dose response, NB7 cells plus caspase-8, luminescence, panel (AID 652002); details: NB7 neuroblastoma +caspase-8, TRAIL sensitization, luminescence viability, NB7+Caspase-8, with TRAIL, run 1; at 12.5 µM (top of the series)
[11] = target: Tumor necrosis factor receptor superfamily member 10B (Homo sapiens) (UniProt O14763); experiment: as above; details: NB7 neuroblastoma +caspase-8, TRAIL sensitization, luminescence viability, NB7+Caspase-8, with TRAIL, run 2; at 12.5 µM (top of the series)
[12] = as above; details: NB7 neuroblastoma +caspase-8, no TRAIL, compound-alone cytotoxicity counter-screen, luminescence viability, NB7+Caspase-8, run 1; at 12.5 µM (top of the series) unless noted
[13] = as above; details: NB7 neuroblastoma +caspase-8, no TRAIL, compound-alone cytotoxicity counter-screen, luminescence viability, NB7+Caspase-8, run 2; at 12.5 µM (top of the series) unless noted

In the case of `O=C(ON=C1CCN(S(=O)(=O)c2ccccc2)CC1)c1ccc(Cl)cc1`, the inhibition [1] is reported as 12.5% (inactive), the inhibition [2] is reported as 15.5% (inactive) and the inhibition [3] is reported as 3.4% (inactive). The inhibition (Caspase-3 (Homo sapiens)) was 17.7% (inactive) and the inhibition [4] was -1.9% (inactive).

In the case of `O=C(/C(=C/c1cccc(Cl)c1)c1nc2ccccc2[nH]1)c1ccccc1`, the activation [5] is reported as 115% (active), the inhibition [6] is reported as 26.3% (inactive) and the inhibition [7] is reported as 105% (active).

For `COc1ccc(/C=N/Nc2ccccc2C(=O)O)cc1`, the inhibition [1] was 97.3% (active), the inhibition [2] was 97.5% (active) and the inhibition [3] was 103% (active). The inhibition (Caspase-3 (Homo sapiens)) was 96% (active) and the inhibition [4] was 97.6% (active).

For `COc1cccc(OCC(O)CNC(=O)c2oc3c(C)c(C)ccc3c2C)c1` (stereo not drawn), the inhibition [1] was 5.2% (inactive), the inhibition [2] was -1.7% (inactive) and the inhibition [3] was -2.1% (inactive). The inhibition (Caspase-3 (Homo sapiens)) was -3.9% (inactive) and the inhibition [4] was -0.9% (inactive).

In the case of `O=C(Nc1ccncc1)c1cc2ccccc2o1`, the inhibition [1] is reported as 49.1% (inactive), the inhibition [2] is reported as 44% (inactive) and the inhibition [3] is reported as 76.1% (active). For the same compound, the inhibition (Caspase-3 (Homo sapiens)) was 75.6% (active) and the inhibition [4] was 49.3% (inactive).

With `COc1cc(NC(=O)c2cncc(-c3ccc(C#N)cc3)c2)cc(C(=O)Nc2cccc(C(F)(F)F)c2)c1` the activation [5] was 83.5% (active), the activity [8] was 54.6% and the activity [9] was 26.9%. For the same compound, the activity, % sensitization [10] was -1.86%, the activity, % sensitization [11] was -1.47% and the activity, % sensitization [12] was -11.8%. It also gave an activity, % sensitization [13] of -16.3%.

For `CCc1noc(C)c1C(=O)Nc1nc2ccc(OC)cc2s1`, the inhibition [1] was 45.2% (inactive), the inhibition [2] was 42.8% (inactive) and the inhibition [3] was 78.3% (active). For the same compound, the inhibition (Caspase-3 (Homo sapiens)) was 58.3% (active) and the inhibition [4] was 19.6% (inactive).

With `CCCCSc1nnc(-c2ccc(C)cc2)o1` the inhibition [1] was 19.5% (inactive), the inhibition [2] was 60.5% (active) and the inhibition [3] was 85.3% (active). For the same compound, the inhibition (Caspase-3 (Homo sapiens)) was 55% (active) and the inhibition [4] was 23.2% (inactive).

With `Cc1cc(C)nc(S/C=C/C(=O)c2ccccc2)n1` the activation [5] was 83.4% (active), the inhibition [6] was 58.6% (active) and the inhibition [7] was 98.9% (active).

With `COc1ccc(/C=C/c2noc(-c3ccccc3OC(C)=O)n2)cc1` the inhibition [1] was 55.1% (active), the inhibition [2] was 87.7% (active) and the inhibition [3] was 94.5% (active). For the same compound, the inhibition (Caspase-3 (Homo sapiens)) was 77% (active) and the inhibition [4] was 22.7% (inactive).

For `CCc1ccc(C(=O)COC(=O)c2ccco2)cc1`, the inhibition [1] was 62.7% (active), the inhibition [2] was 62% (active) and the inhibition [3] was 83.3% (active). For the same compound, the inhibition (Caspase-3 (Homo sapiens)) was 74.5% (active) and the inhibition [4] was 68% (active).
